Source: PubChem
mHTT-CaM PPI inh = mHTT-calmodulin interaction abrogation. P42858. inhibition, % at 15 µM. hit rate 3.6% among 190,000. AID 1671202. AlphaScreen His-mHTT/GST-CaM binding, luminescence;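 also: 0% = both proteins with DMSO and 100% = one protein alone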
Target sequence (P42858 whole entry, looked up, stated change not applied): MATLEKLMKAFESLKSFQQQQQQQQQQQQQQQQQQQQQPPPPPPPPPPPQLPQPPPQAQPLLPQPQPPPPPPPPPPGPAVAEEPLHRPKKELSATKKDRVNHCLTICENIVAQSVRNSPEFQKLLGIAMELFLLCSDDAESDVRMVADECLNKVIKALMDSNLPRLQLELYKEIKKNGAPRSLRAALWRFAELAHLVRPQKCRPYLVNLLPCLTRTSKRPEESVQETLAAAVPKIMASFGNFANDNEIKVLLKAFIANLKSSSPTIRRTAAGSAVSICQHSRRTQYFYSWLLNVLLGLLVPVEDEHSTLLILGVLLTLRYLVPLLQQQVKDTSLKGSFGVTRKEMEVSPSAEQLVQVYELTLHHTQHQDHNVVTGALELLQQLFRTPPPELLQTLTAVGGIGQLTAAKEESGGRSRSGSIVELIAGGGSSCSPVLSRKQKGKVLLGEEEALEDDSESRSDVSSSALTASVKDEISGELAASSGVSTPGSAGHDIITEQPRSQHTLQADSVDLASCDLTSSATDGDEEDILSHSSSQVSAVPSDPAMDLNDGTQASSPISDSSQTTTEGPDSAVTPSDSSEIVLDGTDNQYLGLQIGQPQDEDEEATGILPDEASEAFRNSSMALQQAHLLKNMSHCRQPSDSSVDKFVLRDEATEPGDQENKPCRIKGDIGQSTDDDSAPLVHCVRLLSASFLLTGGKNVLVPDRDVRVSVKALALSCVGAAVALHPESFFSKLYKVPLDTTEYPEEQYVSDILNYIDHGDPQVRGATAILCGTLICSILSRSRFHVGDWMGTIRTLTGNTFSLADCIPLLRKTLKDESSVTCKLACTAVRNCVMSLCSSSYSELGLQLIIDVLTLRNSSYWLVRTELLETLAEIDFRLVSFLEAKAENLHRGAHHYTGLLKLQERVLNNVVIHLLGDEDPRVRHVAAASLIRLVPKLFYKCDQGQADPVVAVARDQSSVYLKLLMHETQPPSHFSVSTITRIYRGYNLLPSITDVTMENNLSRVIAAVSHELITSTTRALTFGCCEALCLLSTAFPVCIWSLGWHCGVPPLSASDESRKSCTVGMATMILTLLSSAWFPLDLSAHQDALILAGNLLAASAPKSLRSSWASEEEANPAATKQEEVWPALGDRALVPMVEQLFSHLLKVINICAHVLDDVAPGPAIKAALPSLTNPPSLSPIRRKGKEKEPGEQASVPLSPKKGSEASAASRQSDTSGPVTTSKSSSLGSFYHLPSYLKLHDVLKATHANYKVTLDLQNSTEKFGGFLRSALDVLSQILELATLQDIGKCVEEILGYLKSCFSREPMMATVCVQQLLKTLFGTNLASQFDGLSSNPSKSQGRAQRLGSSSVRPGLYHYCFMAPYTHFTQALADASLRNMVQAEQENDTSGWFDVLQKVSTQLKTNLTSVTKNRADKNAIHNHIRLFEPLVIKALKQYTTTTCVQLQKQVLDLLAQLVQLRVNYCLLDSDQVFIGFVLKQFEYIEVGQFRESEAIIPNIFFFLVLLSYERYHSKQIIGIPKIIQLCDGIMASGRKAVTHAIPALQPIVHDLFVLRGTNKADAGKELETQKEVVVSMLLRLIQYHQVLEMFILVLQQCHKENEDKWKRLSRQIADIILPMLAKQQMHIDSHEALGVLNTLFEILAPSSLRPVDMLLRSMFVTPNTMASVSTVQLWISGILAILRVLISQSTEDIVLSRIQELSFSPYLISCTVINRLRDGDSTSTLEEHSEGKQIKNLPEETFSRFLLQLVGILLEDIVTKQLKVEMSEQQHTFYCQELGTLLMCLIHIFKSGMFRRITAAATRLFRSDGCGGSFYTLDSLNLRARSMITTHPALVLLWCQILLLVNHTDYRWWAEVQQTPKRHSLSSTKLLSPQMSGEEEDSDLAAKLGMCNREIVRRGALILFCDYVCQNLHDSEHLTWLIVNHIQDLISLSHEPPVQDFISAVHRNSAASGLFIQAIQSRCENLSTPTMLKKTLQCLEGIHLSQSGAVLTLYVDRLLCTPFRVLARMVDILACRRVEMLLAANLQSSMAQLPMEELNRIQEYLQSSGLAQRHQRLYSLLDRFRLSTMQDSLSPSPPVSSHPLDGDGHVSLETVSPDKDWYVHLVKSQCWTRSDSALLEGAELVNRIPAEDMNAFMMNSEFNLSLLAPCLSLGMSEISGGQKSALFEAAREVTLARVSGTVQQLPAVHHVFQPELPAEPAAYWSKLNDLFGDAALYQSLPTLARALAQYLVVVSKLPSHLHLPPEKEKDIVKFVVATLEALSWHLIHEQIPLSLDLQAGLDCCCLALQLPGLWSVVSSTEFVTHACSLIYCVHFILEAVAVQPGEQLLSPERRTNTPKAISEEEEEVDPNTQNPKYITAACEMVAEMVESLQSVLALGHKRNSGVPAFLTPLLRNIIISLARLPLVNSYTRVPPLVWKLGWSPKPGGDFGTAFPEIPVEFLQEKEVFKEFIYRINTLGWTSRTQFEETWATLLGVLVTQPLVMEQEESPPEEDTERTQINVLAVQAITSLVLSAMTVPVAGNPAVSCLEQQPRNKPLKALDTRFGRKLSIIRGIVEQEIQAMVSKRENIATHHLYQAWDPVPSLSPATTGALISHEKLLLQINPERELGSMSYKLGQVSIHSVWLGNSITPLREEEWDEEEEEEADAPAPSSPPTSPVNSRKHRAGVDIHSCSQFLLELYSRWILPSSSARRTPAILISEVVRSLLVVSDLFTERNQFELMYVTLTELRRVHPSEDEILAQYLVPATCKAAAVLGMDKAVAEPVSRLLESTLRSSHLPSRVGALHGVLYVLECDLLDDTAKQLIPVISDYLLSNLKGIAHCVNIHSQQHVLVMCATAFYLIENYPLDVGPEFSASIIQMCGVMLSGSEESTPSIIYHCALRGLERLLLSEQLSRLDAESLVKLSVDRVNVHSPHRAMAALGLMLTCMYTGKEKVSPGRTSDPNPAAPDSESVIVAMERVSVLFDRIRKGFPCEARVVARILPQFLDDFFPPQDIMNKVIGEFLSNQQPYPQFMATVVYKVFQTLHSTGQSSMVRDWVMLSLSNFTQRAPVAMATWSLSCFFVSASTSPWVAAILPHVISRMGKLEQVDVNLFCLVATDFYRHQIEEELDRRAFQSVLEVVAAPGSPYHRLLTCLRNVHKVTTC
Pf apPOL inh = Pf-apPOL DNA polymerase inhibition. Recombinant Pf-apPOL, molecular beacon fluorescence, 1.5 h. inhibition, % at 10 µM. hit rate 0.25% among 210,000. AID 1794808
Active calls of the source: *. The sample as a whole holds a higher share of hits than the screen did. Rule as the data show it: active = inhibition above about 50%; inactive = the rest.

For O=C1OC(c2ccc(Cl)cc2)=N/C1=C\C=C\c1ccco1 the results were mHTT-CaM PPI inh 68.0* and Pf apPOL inh 3.8.
For CCOC(=O)N1CCN(C(=O)C2CC(c3ccccc3F)=NO2)CC1 (configuration not stated) the results were mHTT-CaM PPI inh -6.0 and Pf apPOL inh -2.8.
For O=S(=O)(Nc1ccc(I)cc1)c1ccc(F)cc1 the results were mHTT-CaM PPI inh -10.9 and Pf apPOL inh -12.0.
CSc1ccc(C(Nc2ccccn2)c2ccc3cccnc3c2O)cc1 (configuration not stated) was read as mHTT-CaM PPI inh 99.0* and Pf apPOL inh 1.7.
For CCOc1ccc(NC2OC(C)C(O)C(O)C2O)c([N+](=O)[O-])c1 (configuration not stated) the results were mHTT-CaM PPI inh 1.0 and Pf apPOL inh -0.2.
`CC1C(=O)N(Cc2cn(Cc3ccco3)nn2)CCS(=O)(=O)N1Cc1ccc(-c2ccccc2C(F)(F)F)cc1` (configuration not stated) gave mHTT-CaM PPI inh 67.9* and Pf apPOL inh -3.0.
For COC(=O)c1ccccc1NC(=O)c1nc(-c2cccc(F)c2)n2c1CCCCC2 the results were mHTT-CaM PPI inh 3.0 and Pf apPOL inh 1.3.
Screening CN1C(=O)C(=O)c2cc(Br)cc(Br)c21 returned mHTT-CaM PPI inh 27.0 and Pf apPOL inh -2.6.
`O=C1CSC(c2ccco2)N1Cc1ccccc1` (configuration not stated) gave mHTT-CaM PPI inh -2.0 and Pf apPOL inh -0.9.
`COCc1[nH]nc2c1C(c1ccc(OC)c(OC)c1)C(C#N)=C(N)O2` (configuration not stated) gave mHTT-CaM PPI inh 0.0 and Pf apPOL inh -0.9.
Cc1ccc(C)c(S(=O)(=O)NCCC2CCN(C(=O)c3ccc(F)cc3)CC2)c1 was read as mHTT-CaM PPI inh 61.1* and Pf apPOL inh 1.5.
COc1ccc(C(=O)CSc2nnc(-c3ccco3)c(-c3ccco3)n2)cc1 was read as mHTT-CaM PPI inh 95.0* and Pf apPOL inh -1.5.
For CCOc1ccc(N2C=C(C(=O)N3CCCCC3)S(=O)(=O)c3ccccc32)cc1 the results were mHTT-CaM PPI inh 7.2 and Pf apPOL inh -2.5.
For O=C(Nc1nnc(C2CC(=O)N(c3ccccc3)C2)o1)c1ccc(C(F)(F)F)cc1 (configuration not stated) the results were mHTT-CaM PPI inh 8.3 and Pf apPOL inh -1.3.
`Cc1ccc(/C=c2\sc3nc(-c4ccc(Cl)cc4)nn3c2=O)o1` gave mHTT-CaM PPI inh 19.0 and Pf apPOL inh -6.2.
`COc1cc(CN2CCN(c3ccc(C(C)=O)cc3)CC2)cc(I)c1O` gave mHTT-CaM PPI inh 55.3* and Pf apPOL inh -1.8.
`COc1ccc(C(=O)/C=C(\C)NCc2ccccc2)cc1` gave mHTT-CaM PPI inh -9.5 and Pf apPOL inh -10.2.
`Cc1ccc(C2C3=C(CCCC3=O)N=C3c4ccccc4C(=O)C32)cc1` (configuration not stated) gave mHTT-CaM PPI inh 59.0* and Pf apPOL inh 3.6.
`CCSc1nnc(NC(=O)c2cnccn2)s1` gave mHTT-CaM PPI inh 4.0 and Pf apPOL inh -7.5.
`Cc1ccc(C)c(C(=O)N(CCn2cccn2)c2nc3c(F)cccc3s2)c1` gave mHTT-CaM PPI inh -10.9 and Pf apPOL inh -6.3.
For COc1ccc(CNC(=O)CN(C)S(=O)(=O)c2ccc(Br)cc2)cc1 the results were mHTT-CaM PPI inh -0.3 and Pf apPOL inh -3.4.
Screening COc1ccc2[nH]cc(CCNC(=O)c3ccc(Cl)cc3)c2c1 returned mHTT-CaM PPI inh 13.5 and Pf apPOL inh 2.3.
`CC1=NN(c2cccc(Cl)c2)C(=O)/C1=C/c1ccc(-c2ccc(C(=O)O)c(Cl)c2)o1` gave mHTT-CaM PPI inh 52.0* and Pf apPOL inh -6.4.
For O=C(CNc1ccccc1Cl)c1ccccc1 the results were mHTT-CaM PPI inh 100.2* and Pf apPOL inh 0.8.
For Cc1cc(=O)n(CC(=O)Nc2ccc(Cl)cc2)c(N2CCCC2)n1 the results were mHTT-CaM PPI inh 57.5* and Pf apPOL inh -1.1.
Cc1ccc(N(C(=O)c2ccc(C(C)(C)C)cc2)C2C=CS(=O)(=O)C2)cc1 (configuration not stated) was read as mHTT-CaM PPI inh 20.2 and Pf apPOL inh 79.7*.
`CCC(=O)N(C)Cc1ccsc1` gave mHTT-CaM PPI inh -4.8 and Pf apPOL inh -8.6.
`O=C1NC(=Nc2ccccc2Cl)S/C1=C/c1ccc(F)cc1` gave mHTT-CaM PPI inh 76.0* and Pf apPOL inh -4.5.
COc1ccc2c(c1)CN(c1ccc(Br)cc1)CO2 was read as mHTT-CaM PPI inh 46.0 and Pf apPOL inh -3.5.
Screening O=Nc1ccc(NOC(=O)/C=C/c2ccccc2)cc1 returned mHTT-CaM PPI inh 73.0* and Pf apPOL inh -8.2.
`Brc1ccc(Cn2c(-c3cncs3)nc3ccccc32)cc1` gave mHTT-CaM PPI inh 3.0 and Pf apPOL inh -4.7.
`CC(C)c1cccc(OCCN2CCOCC2)c1` gave mHTT-CaM PPI inh -1.0 and Pf apPOL inh 4.4.
For CC(C(=O)Nc1ccc(O)cc1)n1cnc2ccccc2c1=O (configuration not stated) the results were mHTT-CaM PPI inh 4.6 and Pf apPOL inh -1.8.
`COCC(=O)N1CCCn2cc(-c3cccc(C#N)c3)nc21` gave mHTT-CaM PPI inh 6.1 and Pf apPOL inh -0.6.
For COc1ccc2nc(N3CCCC(C(=O)NCc4ccc(F)cc4)C3)sc2c1 (configuration not stated) the results were mHTT-CaM PPI inh 12.0 and Pf apPOL inh -2.6.
Screening CCC(=O)Nc1cccc(-c2noc(C3CCN(C(=O)c4ccc(C#N)cc4)CC3)n2)c1 returned mHTT-CaM PPI inh 10.6 and Pf apPOL inh -3.5.
`Cc1ccc(C(=O)N2CCC(CCNS(=O)(=O)c3cccc4nsnc34)CC2)cc1` gave mHTT-CaM PPI inh 51.5* and Pf apPOL inh -2.5.
For O=C1CC(c2ccccc2)CC2=C1C(c1ccc(Cl)cc1)Nc1ccccc1N2 (configuration not stated) the results were mHTT-CaM PPI inh 45.0 and Pf apPOL inh 10.1.
Screening CCN1C(=O)C(C)(C(=O)NCc2ccccc2OC)Oc2cccnc21 (configuration not stated) returned mHTT-CaM PPI inh -2.9 and Pf apPOL inh -0.6.
Screening Cn1c(=O)c(-c2nc(-c3ccccc3F)no2)c(O)c2cc(F)ccc21 returned mHTT-CaM PPI inh 3.6 and Pf apPOL inh 0.0.
Screening COc1ccc2c(c1)=CC(=Cc1[nH]c(SC(C)=O)nc1O)C(=O)N=2 returned mHTT-CaM PPI inh 100.0* and Pf apPOL inh -3.9.
CCC(CC)C(=O)Nc1nc(C)ns1 was read as mHTT-CaM PPI inh -5.8 and Pf apPOL inh -1.3.
For COc1ccc(Cc2nnc3c4cnn(-c5ccc(C)cc5)c4ncn23)cc1OC the results were mHTT-CaM PPI inh -1.0 and Pf apPOL inh 8.9.
`CCc1ccc(/C=C2\C(=O)Nc3ccc(Br)cc32)cc1` gave mHTT-CaM PPI inh 74.0* and Pf apPOL inh -3.6.
`CN(C)CCCNC(=O)c1cc2c(n1C)CCN(Cc1ccc(F)cc1)C2` gave mHTT-CaM PPI inh 95.6* and Pf apPOL inh 1.8.
